# In PubChem BioAssay (NCATS):
# Active and inactive are the calls of the source. Unless noted, how the calls were made is not given here.
# Key:
# [1] = qHTS profiling for inhibitors of Plasmodium falciparum (3D7) proliferation (AID 743322);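 further: infected erythrocytes exposed to compound for 72 h before lysis; 100% = DMSO vehicle wells and 0% = 0.29 µM artemisinin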; conditions: P. falciparum 3D7 proliferation; at 28.7 µM (top of the series) unless noted
# How it was run: (§1)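 Erythrocytes infected with P. falciparum (0.3% parasitemia, 2.5% hematocrit) incubated with compounds 72 h at 37 C, 5% CO2. Lysis with saponin/Triton buffer containing SYBR Green I, overnight at room temperature in the dark; DNA fluorescence (485/535 nm) normalised to 0.29 uM artemisinin and DMSO.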
# [2] = qHTS profiling for inhibitors of Plasmodium falciparum (DD2) proliferation (AID 743323); conditions: lower = more inhibition; at 28.7 µM (top of the series) unless noted
# How it was run: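 Parasite DNA quantified by SYBR Green fluorescence (ex 485, em 535 nm) after saponin/Triton lysis and overnight dark incubation. Cultures: 0.3% parasitemia, 2.5% hematocrit, 72 h, 37 C; data scaled between DMSO and 0.29 uM artemisinin.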
# [3] = qHTS profiling of the MIPE4 collection as inhibitors of Plasmodium falciparum (3D7) proliferation (AID 743344);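 further: scaled between DMSO vehicle wells and 0.29 µM artemisinin as full inhibition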; conditions: P. falciparum 3D7 in erythrocytes, SYBR Green DNA fluorescence, 72 h; at 28.5 µM (top of the series)
# How it was run: as §1
# [4] = qHTS profiling of the MIPE4 collection as inhibitors of Plasmodium falciparum (DD2) proliferation (AID 743345); conditions: P. falciparum Dd2 in erythrocytes, SYBR Green DNA, 72 h; at 28.5 µM (top of the series) unless noted
# How it was run: as §1
# [5] = qHTS profiling of the MIPE4 collection as inhibitors of Plasmodium falciparum (DD2) proliferation (Rep 2) (AID 743346); conditions: P. falciparum Dd2 in erythrocytes, SYBR Green DNA, 72 h; at 28.5 µM (top of the series)
# How it was run: as §1
# [6] = qHTS profiling of the MIPE4 collection as inhibitors of Plasmodium falciparum (HB3) proliferation (AID 743347);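 further: plate controls were DMSO vehicle wells for no effect and artemisinin wells for full effect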; conditions: P. falciparum HB3 in erythrocytes, SYBR Green DNA, 72 h; at 28.5 µM (top of the series)
# How it was run: as §1
# [7] = Immunotoxin (HA22) sensitization/mitigation study. Vehicle arm (PBS) (AID 1159510); further: potency means the concentration at half of the fitted maximal effect
# [8] = Immunotoxin (SS1P) sensitization/mitigation study. Vehicle arm (DMEM) (AID 1159513); further: potency means the concentration at half of the fitted maximal effect
# [9] = High-throughput drug toxicity screening in the BPDCN cell line Gen2.2 (AID 1224824); conditions: Gen2.2 BPDCN cells; at 45.8 µM (top of the series);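 further: cells exposed to compounds for 48 h before reading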
# How it was run: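 Gen2.2 cells, 500 per well in phenol red-free RPMI with 10% FBS, exposed to compounds 48 h at 37 C, 5% CO2; viability by CellTiter-Glo luminescence. Percent activity scaled to DMSO (100%) and 9.2 uM bortezomib final (0%).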
# [10] = High-throughput drug toxicity screening in the BPDCN cell line Cal-1 (AID 1224825); conditions: Cal-1 BPDCN cell viability, qHTS; at 45.8 µM (top of the series)
# How it was run: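 500 Cal-1 cells/well, RPMI + glutamine + 10% FBS (phenol red-free); cpd added by pin tool; 48 h, 37C, 5% CO2; CTG 15 min RT, lumi read. Normalised: DMSO 100%, bortezomib 9.2 uM 0%.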
# [11] = qHTS profiling for inhibitors of Plasmodium falciparum (HB3) proliferation (AID 743324; active means well fitted curve in the direction sought with a large enough effect; inactive means no such curve, though single readings can be large or run the other way;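 further: 100% = DMSO vehicle wells and 0% = artemisinin-treated control wells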); conditions: Plasmodium falciparum HB3 blood-stage proliferation; at 28.7 µM (top of the series) unless noted
# How it was run: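 P. falciparum HB3 grown in erythrocytes (0.3% parasitemia, 2.5% hematocrit final) with compound for 72 h at 37 C, 5% CO2. Parasite DNA detected by SYBR Green after saponin/triton lysis overnight; normalized to 0.29 uM artemisinin and DMSO.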
compound,measurement,setting,value
COc1ccc2c(c[n+](C)c3c4cc5c(cc4ccc23)OCO5)c1OC,remaining parasite growth % (stronger effect = lower value),[1],47.6%
same,"activity, percent of control",[2],36.7%
same,"parasite growth, % of DMSO control",[3],71.2%
same,"parasite growth remaining, % of DMSO control (lower = more inhibition)",[4],74.8%
same,"parasite growth, % of control (lower = inhibition)",[5],99%
same,"growth, % of control",[6],104%
same,Potency,[7],1.32 µM (active)
same,Potency,[8],8.33 µM (active)
same,"cell viability, % of control (lower = more cytotoxic)",[9],7.65%
same,viability (% of control),[10],3.4%
COc1cc(N2CCC(N3CCN(C)CC3)CC2)ccc1Nc1ncc(Cl)c(Nc2ccccc2S(=O)(=O)C(C)C)n1,Potency,[8],5.26 µM (active)
O=C(Nc1cc(Cl)cc2c1[nH]c1cnccc12)c1cccnc1,Potency,[8],13.2 µM (active)
Cc1cc(SCc2sc(-c3ccc(C(F)(F)F)cc3)nc2C)ccc1OCC(=O)O,Potency,[7],inactive
same,Potency,[8],inactive
CC(C)(C)c1cnc(CSc2cnc(NC(=O)C3CCNCC3)s2)o1,Potency,[7],0.0332 µM (active)
same,Potency,[8],0.0526 µM (active)
NC(=O)c1ccc(I)c([N+](=O)[O-])c1,Potency,[8],inactive
CC[C@H](CO)Nc1nc(NCc2ccccc2)c2ncn(C(C)C)c2n1,remaining parasite growth % (stronger effect = lower value),[1],61.3%
same,"activity, percent of control",[2],50.4%
same,"parasite growth remaining, % of DMSO control (lower = more inhibition)",[4],67.6%
same,"parasite growth, % of control (lower = inhibition)",[5],48%
same,"growth, % of control",[6],47.3%
same,Potency,[7],20.9 µM (active)
same,Potency,[8],23.5 µM (active)
Cc1nc(-c2ccc(-c3ccc(C(=O)N4CCc5cc6c(cc54)C4(CCN(C)CC4)CO6)cc3)c(C)c2)no1,remaining parasite growth % (stronger effect = lower value),[1],36.2%
same,"activity, percent of control",[2],63.3%
same,"remaining proliferation (% of control), lower = more inhibition",[11],17.2%
same,"parasite growth, % of DMSO control",[3],76%
same,"parasite growth remaining, % of DMSO control (lower = more inhibition)",[4],101%
same,"parasite growth, % of control (lower = inhibition)",[5],77.5%
same,"growth, % of control",[6],43.5%
same,Potency,[7],23.5 µM (active)
same,Potency,[8],26.4 µM (active)
same,"cell viability, % of control (lower = more cytotoxic)",[9],163%
same,viability (% of control),[10],126%
Cc1cc2c(cc1C1(c3ccc(C(=O)O)cn3)CC1)C(C)(C)CCC2(C)C,Potency,[8],inactive
C[C@@H](O[C@H]1OCCN(Cc2n[nH]c(=O)[nH]2)[C@@H]1c1ccc(F)cc1)c1cc(C(F)(F)F)cc(C(F)(F)F)c1,Potency,[7],14.8 µM (active)
same,Potency,[8],18.7 µM (active)
CC(C)(C)C(=O)Oc1ccc2c(c1)nc(NC(=O)c1cccc([N+](=O)[O-])c1)n2CCCO,Potency,[8],inactive
CC(=O)Nc1ccc(OC[C@](C)(O)C(=O)Nc2ccc([N+](=O)[O-])c(C(F)(F)F)c2)cc1,remaining parasite growth % (stronger effect = lower value),[1],102%
same,"activity, percent of control",[2],97.8%
same,"remaining proliferation (% of control), lower = more inhibition",[11],71.3%
same,"parasite growth, % of DMSO control",[3],70.7%
same,"parasite growth remaining, % of DMSO control (lower = more inhibition)",[4],88.6%
same,"parasite growth, % of control (lower = inhibition)",[5],88.3%
same,"growth, % of control",[6],91.2%
same,Potency,[7],inactive
same,Potency,[8],inactive
same,"cell viability, % of control (lower = more cytotoxic)",[9],138%
same,viability (% of control),[10],106%
COc1ccc(-c2c(-c3ccc(O)cc3O)n[nH]c2C)cc1,Potency,[8],16.6 µM (active)
Nc1nc(-c2nn(Cc3ccccc3F)c3ncccc23)nc(N)c1N1CCOCC1,remaining parasite growth % (stronger effect = lower value),[1],100%
same,"activity, percent of control",[2],94.1%
same,"remaining proliferation (% of control), lower = more inhibition",[11],67.6%
same,"parasite growth remaining, % of DMSO control (lower = more inhibition)",[4],91.1%
same,"parasite growth, % of control (lower = inhibition)",[5],60.8%
same,"growth, % of control",[6],51.5%
same,Potency,[7],inactive
same,Potency,[8],inactive
CC#C[C@]1(O)CC[C@H]2[C@@H]3CCC4=CC(=O)CCC4=C3[C@H](c3ccc(N(C)C)cc3)C[C@@]21C,Potency,[8],23.5 µM (active)
N#Cc1c(O)c2c(-c3ccc(-c4ccccc4O)cc3)csc2[nH]c1=O,Potency,[8],inactive
CC(=O)NCCC(=O)N[C@@H](CCC(N)=O)C(=O)N[C@@H](CO)C(=O)N[C@@H](CCC(N)=O)C(=O)N[C@@H](CCC(N)=O)C(=O)N[C@H](C(=O)N[C@@H](Cc1ccccc1)C(=O)N[C@]1(C)CCCCCCC=CCCC[C@@](C)(C(=O)N[C@@H](CCC(N)=O)C(=O)N[C@@H](CC(N)=O)C(N)=O)NC(=O)[C@H](CC(C)C)NC(=O)[C@H](CC(C)C)NC(=O)[C@@H](CCCNC(=N)N)NC(=O)[C@H](Cc2c[nH]c3ccccc23)NC(=O)[C@H](CC(C)C)NC(=O)[C@H](CC(N)=O)NC1=O)[C@H](C)O,Potency,[8],inactive
CC1CC(C)C(=O)C(C(O)CC2CC(=O)NC(=O)C2)C1 (configuration not stated),remaining parasite growth % (stronger effect = lower value),[1],0.131% [at 57.5 µM]
same,"activity, percent of control",[2],0.244% [at 57.5 µM]
same,"remaining proliferation (% of control), lower = more inhibition",[11],-0.376% [at 57.5 µM]
same,Potency,[7],0.054 µM (active)
same,Potency,[8],0.191 µM (active)
O=C(Oc1ccc([N+](=O)[O-])cc1)N1CCC(C(O)(c2ccc3c(c2)OCO3)c2ccc3c(c2)OCO3)CC1,remaining parasite growth % (stronger effect = lower value),[1],26.6%
same,"activity, percent of control",[2],90.2%
same,"remaining proliferation (% of control), lower = more inhibition",[11],75.8%
same,"parasite growth, % of DMSO control",[3],63%
same,"parasite growth remaining, % of DMSO control (lower = more inhibition)",[4],78.9%
same,"parasite growth, % of control (lower = inhibition)",[5],33.6%
same,"growth, % of control",[6],77.1%
same,Potency,[7],5.26 µM (active)
same,Potency,[8],inactive
same,"cell viability, % of control (lower = more cytotoxic)",[9],40.5%
same,viability (% of control),[10],64.3%
O=C1CCCC2=C1C(c1[nH]ncc1Cl)N=C(Nc1nc3ccccc3o1)N2 (configuration not stated),Potency,[8],inactive
CN(NC(=O)CC(=O)NN(C)C(=S)c1ccccc1)C(=S)c1ccccc1,Potency,[8],inactive
CCCCCCCc1ccc(CCc2cccc(O)c2C(=O)O)cc1,Potency,[7],23.5 µM (active)
same,Potency,[8],18.7 µM (active)
COc1ccc2c(c1)CC[C@H]1[C@@H]2CC[C@]2(C)[C@@H](NCCCCCCN3C(=O)C=CC3=O)CC[C@H]12,remaining parasite growth % (stronger effect = lower value),[1],86.3%
same,"activity, percent of control",[2],73.1%
same,"remaining proliferation (% of control), lower = more inhibition",[11],50.7%
same,"parasite growth, % of DMSO control",[3],62.7%
same,"parasite growth, % of control (lower = inhibition)",[5],37.3%
same,"growth, % of control",[6],77.6%
same,Potency,[7],20.9 µM (active)
same,Potency,[8],20.9 µM (active)
CCn1c(-c2nonc2N)nc2cnc(Oc3cccc(NC(=O)c4ccc(OCCN5CCOCC5)cc4)c3)cc21,Potency,[7],18.7 µM (active)
same,Potency,[8],7.43 µM (active)
